Measurements taken from PubChem BioAssay (NCI).
About 83,000 compounds went through this panel and 20% of them were active in at least one assay; those are over-represented in the sample as a whole.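 Percent growth is the endpoint: 0 to 100 indicates growth inhibition (40 means 60% inhibition), 0 means no net growth, and negative values indicate cell death.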 Activity calls are given as the source filed them. The calls were made as follows: active = growth percent below 10; inactive = the rest.

Experiments:
Assay in all cases: NCI-60 one-dose screen, 48 h (100 = growth as untreated, 0 = no growth, -100 = all killed)
Details in all cases: 10 µM unless noted
SK-MEL-2 melanoma = tested on: SK-MEL-2 melanoma
EKVX NSCLC = tested on: EKVX NSCLC
UO-31 renal = tested on: UO-31 renal
TK-10 renal = tested on: TK-10 renal
ACHN renal = tested on: ACHN renal
CAKI-1 renal = tested on: CAKI-1 renal
A498 renal = tested on: A498 renal
CCRF-CEM leukemia = tested on: CCRF-CEM leukemia
MOLT-4 leukemia = tested on: MOLT-4 leukemia
SR leukemia = tested on: SR leukemia
RPMI-8226 leukemia = tested on: RPMI-8226 leukemia
OVCAR-8 ovarian = tested on: OVCAR-8 ovarian
OVCAR-5 ovarian = tested on: OVCAR-5 ovarian
SK-OV-3 ovarian = tested on: SK-OV-3 ovarian
IGROV1 ovarian = tested on: IGROV1 ovarian
OVCAR-3 ovarian = tested on: OVCAR-3 ovarian
HS 578T breast = tested on: HS 578T breast
NCI/ADR-RES ovarian = tested on: NCI/ADR-RES ovarian
SN12C renal = tested on: SN12C renal
OVCAR-4 ovarian = tested on: OVCAR-4 ovarian

Measured: growth

O=C(/C=C/c1cccc(O)c1)c1ccccc1O
inactive: SK-MEL-2 melanoma 84.1% | EKVX NSCLC 86.9% | UO-31 renal 73.9% | TK-10 renal 121% | ACHN renal 86.9% | CAKI-1 renal 50.4% | A498 renal 106% | CCRF-CEM leukemia 47.1% | MOLT-4 leukemia 66.9% | SR leukemia 36% | RPMI-8226 leukemia 28% | OVCAR-8 ovarian 92.9% | OVCAR-5 ovarian 99.4% | SK-OV-3 ovarian 107% | IGROV1 ovarian 66.7% | OVCAR-3 ovarian 93.5% | HS 578T breast 86.9% | NCI/ADR-RES ovarian 86.6%

C=C(C)[C@@H]1CC[C@]2(CN)CC[C@]3(C)[C@H](CC[C@@H]4[C@@]5(C)CCC(=O)NC(C)(C)[C@@H]5CC[C@]43C)[C@@H]12
inactive: SK-MEL-2 melanoma 98.8% | EKVX NSCLC 87.3% | SN12C renal 65.6% | TK-10 renal 114% | CAKI-1 renal 59.9% | A498 renal 96.2% | CCRF-CEM leukemia 20.9% | MOLT-4 leukemia 21.5% | RPMI-8226 leukemia 37.9% | OVCAR-8 ovarian 66.5% | OVCAR-5 ovarian 97.8% | OVCAR-4 ovarian 70.7% | SK-OV-3 ovarian 92% | IGROV1 ovarian 70.3% | OVCAR-3 ovarian 88% | HS 578T breast 84.1% | NCI/ADR-RES ovarian 70%
active: SR leukemia -27.1%

CCOC(=O)N1CCN(CCCCOc2ccc(C(C)(C)CC)cc2)CC1
inactive: SK-MEL-2 melanoma 95.8% | EKVX NSCLC 99.1% | UO-31 renal 83.1% | TK-10 renal 120% | ACHN renal 97.3% | CAKI-1 renal 85.8% | A498 renal 108% | CCRF-CEM leukemia 73% | MOLT-4 leukemia 67.2% | SR leukemia 90.3% | RPMI-8226 leukemia 84.4% | OVCAR-8 ovarian 103% | OVCAR-5 ovarian 106% | OVCAR-4 ovarian 93.8% | SK-OV-3 ovarian 104% | IGROV1 ovarian 110% | OVCAR-3 ovarian 103% | HS 578T breast 108% | NCI/ADR-RES ovarian 88.2%

O=[N+]([O-])c1cccc(/C=N\Nc2ccccc2)c1
inactive: SK-MEL-2 melanoma 42.1% | EKVX NSCLC 59.8% | TK-10 renal 98.7% | ACHN renal 41.9% | CAKI-1 renal 59.9% | A498 renal 101% | CCRF-CEM leukemia 59.5% | MOLT-4 leukemia 71.5% | SR leukemia 89.6% | RPMI-8226 leukemia 86.5% | OVCAR-8 ovarian 63.8% | OVCAR-5 ovarian 74.7% | SK-OV-3 ovarian 95.8% | OVCAR-3 ovarian 73.1% | HS 578T breast 71.7% | NCI/ADR-RES ovarian 48.7%

COc1cccc(-c2nn(-c3ccccc3)cc2-c2ccnc(NCCCNS(=O)(=O)c3ccc(C(F)(F)F)cc3)c2)c1
inactive: SK-MEL-2 melanoma 19.3% | EKVX NSCLC 46.5% | SN12C renal 23% | TK-10 renal 42.1% | CAKI-1 renal 27.2% | A498 renal 20.3% | CCRF-CEM leukemia 16.8% | RPMI-8226 leukemia 13.3% | OVCAR-8 ovarian 30.7% | OVCAR-5 ovarian 50.1% | OVCAR-4 ovarian 33.5% | SK-OV-3 ovarian 37.7% | IGROV1 ovarian 39.6% | OVCAR-3 ovarian 36% | HS 578T breast 38.7% | NCI/ADR-RES ovarian 22.8%
active: MOLT-4 leukemia -0.667% | SR leukemia -13.1%

Cn1cc(-c2csc(-c3cn(CCNC(=O)OC(C)(C)C)c4ccc(F)cc34)n2)c2cccnc21
inactive: SK-MEL-2 melanoma 82.4% | EKVX NSCLC 55.9% | SN12C renal 85.9% | TK-10 renal 104% | ACHN renal 69.2% | A498 renal 91.1% | CCRF-CEM leukemia 33.5% | MOLT-4 leukemia 31.8% | SR leukemia 65.3% | RPMI-8226 leukemia 34.4% | OVCAR-5 ovarian 95.3% | OVCAR-4 ovarian 43.8% | SK-OV-3 ovarian 96.6% | IGROV1 ovarian 49.4% | OVCAR-3 ovarian 75.5% | HS 578T breast 84.3% | NCI/ADR-RES ovarian 43.8%

NC(N)=N/N=C/c1ccc(-c2ccc(-c3ccc(Cl)cn3)s2)cc1
inactive: SK-MEL-2 melanoma 109% | EKVX NSCLC 98.9% | UO-31 renal 78% | TK-10 renal 112% | ACHN renal 92.2% | CAKI-1 renal 81.5% | A498 renal 88.8% | CCRF-CEM leukemia 29.7% | MOLT-4 leukemia 73.7% | SR leukemia 11.6% | RPMI-8226 leukemia 38.4% | OVCAR-8 ovarian 99.3% | OVCAR-5 ovarian 107% | OVCAR-4 ovarian 99.3% | IGROV1 ovarian 91.1% | OVCAR-3 ovarian 85.9% | HS 578T breast 92.3% | NCI/ADR-RES ovarian 50.8%

CC1(C)c2ccccc2C(=O)C1(Br)Cc1ccccc1 (stereo unspecified)
inactive: SK-MEL-2 melanoma 103% | EKVX NSCLC 94.5% | SN12C renal 95.4% | TK-10 renal 105% | ACHN renal 87.7% | A498 renal 89.7% | CCRF-CEM leukemia 26.4% | MOLT-4 leukemia 16.4% | SR leukemia 53.5% | RPMI-8226 leukemia 46.8% | OVCAR-8 ovarian 93% | OVCAR-5 ovarian 73.7% | OVCAR-4 ovarian 63.6% | SK-OV-3 ovarian 110% | IGROV1 ovarian 92.5% | OVCAR-3 ovarian 65.4% | HS 578T breast 84.1% | NCI/ADR-RES ovarian 72.8%

C=C1C(=O)O[C@H]2[C@H]1CC/C(COC(=O)NCc1cc3ccccc3[nH]1)=C\CC[C@@]1(C)O[C@@H]21
inactive: SK-MEL-2 melanoma 52.7% | EKVX NSCLC 54.7% | A498 renal 92.5% | OVCAR-5 ovarian 26.2% | SK-OV-3 ovarian 86.7% | HS 578T breast 79.3% | NCI/ADR-RES ovarian 71.4%
active: UO-31 renal -100% | TK-10 renal -54.8% | ACHN renal -75.9% | CCRF-CEM leukemia 2.95% | MOLT-4 leukemia 1.8% | SR leukemia -2.88% | RPMI-8226 leukemia -32.8% | OVCAR-8 ovarian 6.1% | OVCAR-4 ovarian -0.221% | IGROV1 ovarian -20.5% | OVCAR-3 ovarian -54.4%

Fc1ccc(Nc2nc(Nc3ccc(-c4nc5ccccc5[nH]4)cc3)nc(N3CCCC3)n2)cc1
inactive: SK-MEL-2 melanoma 95.2% | EKVX NSCLC 71.9% | UO-31 renal 68.1% | TK-10 renal 151% | ACHN renal 73.1% | CAKI-1 renal 88% | A498 renal 75.3% | MOLT-4 leukemia 48.2% | SR leukemia 10.7% | OVCAR-8 ovarian 81.7% | OVCAR-5 ovarian 97.4% | OVCAR-4 ovarian 88.6% | SK-OV-3 ovarian 75.1% | IGROV1 ovarian 83% | OVCAR-3 ovarian 94.4% | HS 578T breast 84.6% | NCI/ADR-RES ovarian 63%
active: CCRF-CEM leukemia 5.35% | RPMI-8226 leukemia -11.6%

COC(=O)[C@]12CC[C@@H](C)[C@H](C)[C@@H]1C1=CC[C@@H]3[C@@]4(C)C[C@@H](OC(C)=O)[C@H](O)[C@@](C)(CO)[C@@H]4[C@H](O)C[C@@]3(C)[C@]1(C)CC2
active: SK-MEL-2 melanoma -84.2% | EKVX NSCLC -91.8% | UO-31 renal -74.1% | TK-10 renal -96.9% | ACHN renal -88.3% | CAKI-1 renal -85.6% | A498 renal -95.9% | CCRF-CEM leukemia -68% | MOLT-4 leukemia -55.9% | SR leukemia -45.7% | RPMI-8226 leukemia -29.4% | OVCAR-8 ovarian -60.9% | OVCAR-4 ovarian -79.6% | OVCAR-3 ovarian -85% | HS 578T breast -50.5% | NCI/ADR-RES ovarian -67.6%

OCC(CO)(CCl)CCl
inactive: SK-MEL-2 melanoma 87.8% | EKVX NSCLC 104% | SN12C renal 98.3% | TK-10 renal 95% | CAKI-1 renal 95% | A498 renal 111% | CCRF-CEM leukemia 90.4% | MOLT-4 leukemia 91.1% | SR leukemia 95.6% | OVCAR-8 ovarian 101% | OVCAR-5 ovarian 98.1% | OVCAR-4 ovarian 109% | SK-OV-3 ovarian 88.5% | IGROV1 ovarian 109% | OVCAR-3 ovarian 105% | HS 578T breast 105% | NCI/ADR-RES ovarian 99%

C=C1C(=O)O[C@H]2[C@H]1CC/C(Cn1cc(-c3ccc(F)cc3)nn1)=C\CC[C@@]1(C)O[C@@H]21
active: UO-31 renal -80.8% | TK-10 renal -92.9% | ACHN renal -19.7% | CAKI-1 renal -12.9% | CCRF-CEM leukemia -36.6% | MOLT-4 leukemia -25.4% | SR leukemia -15.1% | RPMI-8226 leukemia -34.1% | OVCAR-8 ovarian -16% | OVCAR-5 ovarian -1.87% | IGROV1 ovarian -40.3% | OVCAR-3 ovarian -91.3%
inactive: SK-MEL-2 melanoma 14.9% | EKVX NSCLC 68.4% | A498 renal 27.4% | OVCAR-4 ovarian 13.7% | SK-OV-3 ovarian 102% | HS 578T breast 58.1% | NCI/ADR-RES ovarian 35.6%

Nc1ccc(Br)cn1
inactive: SK-MEL-2 melanoma 98.8% | EKVX NSCLC 110% | SN12C renal 96.3% | TK-10 renal 107% | ACHN renal 109% | CAKI-1 renal 113% | CCRF-CEM leukemia 80.4% | MOLT-4 leukemia 91.5% | SR leukemia 98.9% | RPMI-8226 leukemia 101% | OVCAR-5 ovarian 93% | OVCAR-4 ovarian 101% | SK-OV-3 ovarian 103% | IGROV1 ovarian 110% | HS 578T breast 99.5% | NCI/ADR-RES ovarian 103%

C#CCN=C[C@]12CC[C@@H](C(=C)C)[C@@H]1[C@H]1CC[C@@H]3[C@@]4(C)CCC(=O)C(C)(C)[C@@H]4CC[C@@]3(C)[C@]1(C)CC2
active: UO-31 renal -78.2%
inactive: SK-MEL-2 melanoma 91.7% | EKVX NSCLC 68.3% | TK-10 renal 104% | ACHN renal 75.7% | CAKI-1 renal 45% | A498 renal 91.9% | CCRF-CEM leukemia 61.3% | MOLT-4 leukemia 42.6% | SR leukemia 36.5% | RPMI-8226 leukemia 33% | OVCAR-8 ovarian 57.2% | OVCAR-5 ovarian 115% | OVCAR-4 ovarian 53.5% | SK-OV-3 ovarian 91.8% | OVCAR-3 ovarian 62.3% | HS 578T breast 87.8% | NCI/ADR-RES ovarian 64.2%

Cn1cc(-c2csc(-c3cn(CCCN4CCCCC4)c4ccccc34)n2)c2cccnc21
active: UO-31 renal -90.2% | TK-10 renal -84.3% | ACHN renal -97.4% | CCRF-CEM leukemia -27.9% | MOLT-4 leukemia -50.5% | SR leukemia -50.7% | RPMI-8226 leukemia -35.9% | OVCAR-8 ovarian -68.4% | OVCAR-4 ovarian -48.2% | OVCAR-3 ovarian -80.9% | NCI/ADR-RES ovarian -25%
inactive: SK-MEL-2 melanoma 101% | EKVX NSCLC 70.8% | A498 renal 82.6% | OVCAR-5 ovarian 92.9% | SK-OV-3 ovarian 94.7% | IGROV1 ovarian 79.6% | HS 578T breast 67.5%

Cn1c(=O)c2c(nc(N3CCCC3)n2C)n(C)c1=O
inactive: SK-MEL-2 melanoma 97.4% | EKVX NSCLC 98.9% | UO-31 renal 93.8% | TK-10 renal 85.3% | ACHN renal 106% | CAKI-1 renal 93.8% | A498 renal 81.9% | CCRF-CEM leukemia 105% | MOLT-4 leukemia 95.1% | SR leukemia 100% | OVCAR-8 ovarian 100% | OVCAR-5 ovarian 99.1% | OVCAR-4 ovarian 99.1% | SK-OV-3 ovarian 103% | IGROV1 ovarian 98.5% | OVCAR-3 ovarian 110% | HS 578T breast 105% | NCI/ADR-RES ovarian 103%
